According to PubChem BioAssay (NCATS):
Values joined by “and” are separate entries in the source; they are usually repeats but may differ in a detail not shown here. Equal values may be shown once. Inconclusive results are not listed. Unmarked numbers belong to inactive results. Active and inactive are the calls of the source. Calls come from the whole dose curve; as a rule, active = well fitted cell-killing curve with a large enough effect; inconclusive = small, poorly fitted or top-dose-only effect, or effect the other way; inactive = no such curve, though single readings can be large or run the other way.

Test: Viability qHTS for spleen associated tyrosine kinase inhibitor (SYKi) drug resistant MV4-11 cells (AID 1963824); note: nearly all actives have a fitted effect of over 35% in size
Details: SYKi-resistant MV4-11 viability, CellTiter-Glo, 72 h; series mostly up to 45 µM; viability, % of control: at the top concentration
In short: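 SYK inhibitor-resistant MV4-11 AML cells, 500 per well, added to predispensed compounds and incubated 72 hr at 37 C, 5% CO2. Viability measured by CellTiter-Glo luminescence after 10 min at room temperature.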
Potency is the fitted concentration of half-maximal effect.

| Compound | Potency | viability, % of control |
| --- | --- | --- |
| CC(=O)c1c(OCCN2CCCCC2)c(OCCC(C)c2ccc(F)cc2)c2oc(C)nc2c1C (centres undefined) | 7.31 µM (active) | – |
| CC1OC(OC2C(C)OC(OC3C(OC(=O)C45CCC(C)(C)CC4C4=CCC6C7(C)CCC(OC8OC(C(=O)O)C(O)C(O)C8OC8OC(CO)C(O)C(OC9OC(C)C(O)C(O)C9O)C8O)C(C)(CO)C7CCC6(C)C4(C)CC5)OC(CO)C(O)C3O)C(O)C2O)C(O)C(O)C1O (centres undefined) | – | 97% [at 9.25 µM] |
| CC1CCC2C(C)(C)C(O)CCC2(C)C12Cc1c(O)cc3c(c1O2)CN(C(CCCN=C(N)N)C(=O)O)C3=O (centres undefined) | 5.63 µM (active) | – |
| N#C/C(=C\c1ccc(O)c(O)c1)C(=O)NCCCc1ccccc1 | 8.2 µM (active) | – |
| COc1cc(/C=C/C(=O)O[C@@H]2C[C@](O)(C(=O)O)C[C@@H](O)[C@H]2O)ccc1O | – | 110% |
| CC(=O)OCC1OC(O[C@H]2CC[C@]34C[C@]35CC(O)[C@]3(C)[C@@H]([C@H](C)CC/C=C(\C)C(=O)O)C(O)C[C@@]3(C)C5CC[C@H]4C2(C)C)C(O)C(O)C1OC1OCC(O)C(O)C1O (some centres undefined) | – | 79.7% [at 9.25 µM] |
| O=C(NCc1nc2ccccc2c(=O)n1-c1ccc(F)cc1)Nc1ccc(Cl)c(C(F)(F)F)c1 | 20.6 µM (active) | – |
| Cc1coc2c1CC1OC1(C)CCC1OC1(C)C2 (centres undefined) | – | 86.6% |
| O=C1Nc2ccc(I)cc2/C1=C/c1cc(Br)c(O)c(Br)c1 | 14.8 µM (active) | – |
| CC1(C)CC2C3=CCC4C5(C)CCC(OC6OC(C(=O)O)C(O)C(O)C6OC6OC(CO)C(O)C(O)C6OC6OC(CO)C(O)C(O)C6O)C(C)(CO)C5CCC4(C)C3(C)CCC2(C)C(OC2OCC(O)C(OC3OC(CO)C(O)C(O)C3O)C2O)C1O (centres undefined) | – | 112% [at 9.25 µM] |
| C[C@@H]1O[C@@H](O[C@H]2[C@H](OC(=O)[C@]34CCC(C)(C)C[C@H]3C3=CCC5[C@@]6(C)C[C@H](O)[C@H](O[C@@H]7O[C@H](CO[C@@H]8OC[C@H](O)[C@H](O)[C@H]8O)[C@@H](O)[C@H](O)[C@H]7O)C(C)(C)C6CC[C@@]5(C)[C@]3(C)C[C@H]4O)OC[C@@H](O)[C@@H]2O)[C@H](O)[C@H](O[C@@H]2OC[C@](O)(CO)[C@H]2O)[C@H]1O[C@@H]1OC[C@H](O)[C@H](O[C@@H]2OC[C@@H](O)[C@H](O)[C@H]2O)[C@H]1O (some centres undefined) | – | 85% [at 9.25 µM] |
| C=C1C(=O)O[C@@H]2C3C(=C(C)[C@@H](O)[C@@H](OC(=O)/C(=C/C)COC(C)=O)[C@@H]12)C(=O)[C@H]1O[C@@]31C (some centres undefined) | 3.55 µM (active) | – |
| CC(C)=CCC[C@](C)(O[C@@H]1O[C@H](CO[C@@H]2O[C@@H](CO)[C@H](O)[C@H]2O[C@@H]2OC[C@@H](O)[C@H](O)[C@H]2O)[C@@H](O)[C@H](O)[C@H]1O)[C@H]1CC[C@]2(C)[C@@H]1[C@H](O)CC1[C@@]3(C)CC[C@H](O[C@@H]4O[C@H](CO)[C@@H](O)[C@H](O)[C@H]4O[C@@H]4O[C@H](CO)[C@@H](O)[C@H](O)[C@H]4O)C(C)(C)C3CC[C@]12C (some centres undefined) | – | 92.9% [at 9.25 µM] |
| CC1OC(OC2C(OC3C(O[C@H]4CC[C@@]5(C)C(CC[C@]6(C)C5C(=O)C=C5C7CC(C)(C)CC(O)[C@]7(C)CC[C@]56C)C4(C)C)OC(C(=O)O)C(O)C3O)OCC(O)C2O)C(O)C(O)C1O (some centres undefined) | – | 71.2% [at 9.25 µM] |
| C[C@@H]1O[C@@H](OC[C@H]2O[C@@H](OCc3ccccc3)[C@H](O)[C@@H](O)[C@@H]2O)[C@H](O)[C@H](O)[C@H]1O | – | 91.9% [at 17.3 µM] |
| CCCC(=O)Nc1cccc(NC(=O)c2ccccc2Br)c1 | – | 67.3% |
| COc1cc(C(=O)OC[C@@]2(O)CO[C@@H](O[C@H]3[C@H](Oc4ccc(O)cc4)O[C@H](CO)[C@@H](O)[C@@H]3O)[C@@H]2O)cc(OC)c1O | – | 81.4% [at 17.3 µM] |

| Compound | Potency | viability, % of control |
| --- | --- | --- |
| COc1cc(C2c3cc4c(c(O)c3CC(CO)C2C(=O)O)OCO4)cc(OC)c1O (centres undefined) | 2 µM (active) | – |
| CCNC(=O)[C@@H]1CCCN1C(=O)[C@H](CCCN=C(N)N)NC(=O)[C@H](CC(C)C)NC(=O)[C@@H](CC(C)C)NC(=O)[C@H](Cc1ccc(O)cc1)NC(=O)[C@H](CO)NC(=O)[C@H](Cc1c[nH]c2ccccc12)NC(=O)[C@H](Cc1cnc[nH]1)NC(=O)[C@@H]1CCC(=O)N1 | 7.09 µM (active) | – |
| Cc1c(NC(=O)c2cc3c(s2)CCCC3)cccc1-c1cn(C)c(=O)c(Nc2ccc(C3C(=O)N(C)CCN3C)cc2)n1 (centres undefined) | 7.31 µM (active) and 16.6 µM (active) | – |
| C=C(C(=O)O)[C@@H]1CC[C@@]2(C)CC[C@@H](O)C(=C)C2C1 (some centres undefined) | – | 71.6% |
| Cn1nccc1Nc1nccc(-c2ccn([C@H](CO)c3ccc(Cl)c(F)c3)c(=O)c2)n1 | 4.61 µM (active) and 6.61 µM (active) | – |
| CCCCOc1ccc(-c2cncc(C(=O)NCc3cccnc3N3CCOCC3)c2)cc1Cl | 13 µM (active) | – |
| COc1ccc2[nH]c3c(-c4cccc5ccccc45)nccc3c2c1 | 0.82 µM (active) | – |
| C[C@@H]1C(=O)O[C@H](C)[C@H]1C[C@@H](O)[C@](C)(O)[C@H]1CC[C@@]2(O)C3=CC(=O)[C@@H]4C[C@@H](O)[C@@H](O)C[C@]4(C)C3CC[C@]12C (some centres undefined) | – | 98.8% [at 17.3 µM] |
| CC1CCC2(C(=O)O)CCC3(C)C(=CCC4C5(C)CCC(O)C(C)(C(=O)O)C5CCC43C)C2C1(C)O (centres undefined) | – | 97.6% [at 17.3 µM] |
| C[C@@H]1O[C@@H](O[C@H]2[C@H](OC(=O)[C@]34CCC(C)(C)C[C@H]3C3=CCC5[C@@]6(C)C[C@H](O)[C@H](O[C@@H]7O[C@H](CO)[C@@H](O)[C@H](O)[C@H]7O)[C@@](C)(CO)C6[C@H](O)C[C@@]5(C)[C@]3(C)C[C@H]4O)OC[C@H](O)[C@@H]2O)[C@H](O)[C@H](O)[C@H]1O[C@@H]1OC[C@@H](O)[C@H](O[C@H]2OC[C@](O)(CO)[C@H]2O)[C@H]1O (some centres undefined) | – | 104% [at 9.25 µM] |
| Cc1ncc(Cl)cc1NCc1ccc(C(=O)NC(CC2CCCC2)C(=O)NC2CC2)s1 (centres undefined) | 18.6 µM (active) | – |
| O=C(Nc1ccccc1)c1ccc(Nc2nnc(-c3ccc(O)cc3)c3ccccc23)cc1 | 23.1 µM (active) | – |
| CC(C)(O)C1=CCC23COC(C2)C(O)(C(=O)O)CCC13 (centres undefined) | – | 114% |
| O=C(Nc1ccc(S(=O)(=O)Nc2ccccc2Cl)c(Cl)c1)c1ccccn1 | 20.6 µM (active) | – |
| COc1ccc2c(c1)C=C1Cn3c-2c(C2CCCCC2)c2ccc(cc23)C(=O)NS(=O)(=O)N(C)CCOCCN(C)C1=O | 18.4 µM (active) | – |
| CC(C)C(NC(=O)c1ccc(O)cc1)C(=O)N1CCCC1C(=O)Nc1c(O)cccc1C(=O)O (centres undefined) | – | 78.5% [at 17.3 µM] |
| COc1cc(/C=C/C(=O)O[C@H]2[C@H](O)[C@@H](CO)O[C@@]2(CO)O[C@H]2O[C@H](CO)[C@@H](O)[C@H](O)[C@H]2O)ccc1O | – | 97.1% [at 17.3 µM] |
